Assay results published in PubChem BioAssay (NCATS).
Unmarked numbers belong to inactive results. Records with an inconclusive call do not appear. Where a call stands in place of a potency, no number is given. The source made the active and inactive calls. Calls follow the shape of the dose curve; as a rule, active = well fitted curve in the direction sought with a large enough effect; inconclusive = small, poorly fitted or top-dose-only effect, or another doubt; inactive = no such curve, though single readings can be large; an effect the other way counts as inactive or inconclusive.

Tests used:
[1] = molecular target: Glutathione peroxidase 1 (Homo sapiens) (UniProt P07203); test: Primary qHTS Assay for Inhibitors of Recombinant Selenoprotein Glutathione Peroxidase 1 (GPX1) (AID 1845191); details: recombinant GPX1, GR-coupled NADPH fluorescence, 15 min; series mostly up to 48.8 µM; also: nearly all actives have a fitted effect of over 65% in size
Outline: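 NADPH consumption tracked by fluorescence at 340/450 nm between t=0 and t=15 min, room temperature. Final mix: 10 nM GPX1, 100 nM glutathione reductase, 1 mM GSH, 0.5 mM NADPH, 0.5 mM cumene hydroperoxide, 0.01% BSA; 30 min compound–enzyme preincubation.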

[2] = molecular target: Phospholipid hydroperoxide glutathione peroxidase GPX4 (Homo sapiens) (UniProt P36969); test: Primary qHTS Assay for Inhibitors of Recombinant Selenoprotein Glutathione Peroxidase 4 (GPX4) (AID 1845192); details: recombinant GPX4, GR-coupled NADPH fluorescence, 15 min; series mostly up to 50 µM; also: nearly all actives have a fitted effect of over 65% in size
Outline: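 NADPH consumption followed by fluorescence at 340/450 nm, t=0 and after 15 min at room temperature. Reaction started with cumene hydroperoxide (0.5 mM final) after 30 min compound–GPX4 preincubation; final 200 nM GPX4, 100 nM GR, 1 mM GSH, 0.5 mM NADPH.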

[3] = molecular target: Luciferin 4-monooxygenase (Photinus pyralis) (UniProt P08659); test: Primary firefly luciferase (FLuc) qHTS assay for identification of artifact compounds. (AID 1845220); details: purified firefly luciferase, luminescence, 5 min; series mostly up to 54.1 µM; also: nearly all actives have a fitted effect of over 60% in size
Outline: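 Cell-free, 1536-well qHTS. Buffer pH 7.6 with 0.01% Tween-20 and 0.05% BSA; 10 uM D-luciferin, 10 uM ATP; 10 nM P. pyralis luciferase; luminescence after 5 min.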

[4] = Primary fluorescence-based thiol-reactive (MSTI) qHTS assay for identification of artifact compounds. (AID 1845221); details: MSTI thiol-reactivity probe, 1 h; series mostly up to 53.8 µM; also: nearly all actives have a fitted effect of over 65% in size; also: potency is read from the fitted curve at half-maximal effect;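 as to activity change, negative = thiol reactive: thiol-reactive compounds lower the probe fluorescence signal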
Outline: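 Compounds were incubated 1 h at room temperature in the dark with the MSTI probe (4 uM) in PBS pH 7.4, 2% DMSO. Signals were normalized between Acetyl-MSTI and MSTI.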

[5] = test system: Nanoluciferase (engineered Oplophorus gracilirostris luciferase); test: Primary Nanoluciferase (NLuc) qHTS assay for identification of artifact compounds. (AID 1845222); details: NLuc-conditioned medium, Nano-Glo luminescence, 5 min; series mostly up to 54.1 µM
Outline: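 Compounds are pinned into diluted (1:55) conditioned medium of NLuc-expressing S16 cells and held 15 min at room temperature protected from light. Nano-Glo substrate follows, and luminescence is read 5 min later.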

[6] = Primary redox qHTS assay for identification of artifact compounds. (AID 1845223); details: Amplex Red/HRP redox cycling with DTT, fluorescence; series mostly up to 53.8 µM
Outline: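 Redox-cycling detection via DTT (250 uM final) oxidation coupled to Amplex Red (25 uM)/HRP (250 mU/mL) in HBSS. 15 min preincubation plus 30 min after DTT, room temperature. Ex/Em 525/598 nm; 4-parameter Hill fit against DMSO and 10 uM DA3003.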

Sequence of Phospholipid hydroperoxide glutathione peroxidase GPX4 (Homo sapiens) (P36969 whole entry, looked up): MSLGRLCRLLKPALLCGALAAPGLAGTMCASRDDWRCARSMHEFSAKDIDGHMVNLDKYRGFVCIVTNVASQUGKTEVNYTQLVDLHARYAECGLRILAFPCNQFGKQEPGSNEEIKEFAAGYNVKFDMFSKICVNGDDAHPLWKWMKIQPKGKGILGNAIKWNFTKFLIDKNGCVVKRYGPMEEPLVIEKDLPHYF
Sequence of Glutathione peroxidase 1 (Homo sapiens) (P07203 whole entry, looked up): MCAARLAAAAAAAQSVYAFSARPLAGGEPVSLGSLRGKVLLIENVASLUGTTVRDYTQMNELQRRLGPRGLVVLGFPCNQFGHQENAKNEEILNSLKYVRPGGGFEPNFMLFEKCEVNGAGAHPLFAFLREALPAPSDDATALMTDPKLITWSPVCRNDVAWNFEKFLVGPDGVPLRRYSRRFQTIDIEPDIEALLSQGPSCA

CC1CCC2(OC1)OC1CC3C4CC=C5CC(O)CC(O[C@@H]6OC[C@@H](O)[C@H](O)[C@H]6O)C5(C)C4CCC3(C)C1(O)C2C (some centres undefined)
Potency [1]: inactive | Potency [2]: inactive | Potency [3]: inactive | Potency [4]: inactive | Potency [5]: inactive | Potency [6]: inactive

C/C=C(\C)C(=O)O[C@@H]1CC2[C@@H](CC=C3C[C@@H](O[C@H]4C[C@H](OC)[C@H](O[C@H]5C[C@H](OC)[C@H](O[C@@H]6O[C@H](C)[C@@H](O[C@H]7C[C@H](OC)[C@H](O[C@@H]8O[C@H](CO)[C@@H](O)[C@H](O)[C@H]8O)[C@@H](C)O7)[C@H](OC)[C@H]6O)[C@@H](C)O5)[C@@H](C)O4)CC[C@@]32C)[C@@]2(O)CC[C@H](C(C)=O)[C@@]12C (some centres undefined)
outcome [1]: inactive [at 9.52 µM] | activity change, negative = inhibition [2]: -6.94% [at 9.73 µM] | outcome [3]: inactive [at 11.6 µM] | activity change, negative = thiol reactive [4]: 14.5% [at 11.5 µM] | activity, negative = inhibition [5]: 2.98% [at 11.6 µM] | redox activity (% of DA3003) [6]: -4.24% [at 11.5 µM]

C=C[C@H]1[C@H](O[C@@H]2O[C@H](CO)[C@@H](O)[C@H](O)[C@H]2O)OC=C(C(=O)OC)[C@H]1CCOC(=O)c1cc(O)c(O)c(O)c1
Potency [1]: inactive | Potency [2]: inactive | Potency [3]: inactive | Potency [4]: 0.922 µM (active) | Potency [5]: inactive | Potency [6]: inactive

C/C=C/c1cc(OC)c2c(c1)[C@@H](C)[C@@H](c1ccc(O)c(OC)c1)O2
Potency [1]: inactive | Potency [2]: inactive | Potency [3]: inactive | Potency [4]: inactive | Potency [5]: inactive | Potency [6]: inactive

CC/C=C\C/C=C\C/C=C\CCCCCCCC(=O)OCC(O)COC1OC(CO)C(O)C(O)C1O (centres undefined)
Potency [1]: inactive | Potency [2]: inactive | Potency [3]: inactive | Potency [4]: inactive | Potency [5]: inactive | Potency [6]: inactive

CC1(C)CC[C@]2(C(=O)O[C@@H]3O[C@H](CO)[C@@H](O)[C@H](O)[C@H]3O)CC[C@]3(C)C(=CCC4[C@@]5(C)C[C@@H](O)[C@H](O)[C@@](C)(CO)C5CC[C@]43C)C2[C@@H]1O (some centres undefined)
Potency [1]: inactive | Potency [2]: inactive | Potency [3]: inactive | Potency [4]: 3.16 µM (active) | Potency [5]: inactive | Potency [6]: inactive

NC(=O)c1csc(C2OC(CO)C(O)C2O)n1 (centres undefined)
Potency [1]: inactive | Potency [2]: inactive | Potency [3]: inactive | Potency [4]: inactive | Potency [5]: inactive | Potency [6]: inactive

C[C@@H]1O[C@@H](O[C@H]2[C@H](OC(=O)[C@]34CCC(C)(C)C[C@H]3C3=CCC5[C@@]6(C)C[C@H](O)[C@H](O[C@@H]7O[C@H](CO)[C@@H](O)[C@H](O)[C@H]7O)[C@@](C)(CO)C6[C@H](O)C[C@@]5(C)[C@]3(C)CC4)OC[C@H](O)[C@@H]2O)[C@H](O)[C@H](O)[C@H]1O[C@@H]1OC[C@@H](O)[C@H](O[C@@H]2OC[C@](O)(CO)[C@H]2O)[C@H]1O (some centres undefined)
outcome [1]: inactive [at 9.52 µM] | outcome [2]: inactive [at 9.73 µM] | activity change, negative = inhibition [3]: 1.22% [at 11.6 µM] | activity change, negative = thiol reactive [4]: 350% [at 11.5 µM] | activity, negative = inhibition [5]: 0% [at 11.6 µM] | redox activity (% of DA3003) [6]: 8.55% [at 11.5 µM]

CC(O)CO[C@@H]1O[C@H](CO)[C@@H](O)[C@H](O)[C@H]1O (some centres undefined)
Potency [1]: inactive | Potency [2]: inactive | Potency [3]: inactive | Potency [4]: inactive | Potency [5]: inactive | Potency [6]: inactive

NC1CCCCN(c2c(F)cc3c(=O)c(C(=O)O)cn(C4CC4)c3c2Cl)C1 (centres undefined)
Potency [1]: inactive | Potency [2]: inactive | Potency [3]: inactive | Potency [4]: inactive | Potency [5]: inactive | Potency [6]: inactive

C=C[C@]1(C)C=C2CCC3C(C)(CCC[C@@]3(C)C(=O)O)C2CC1 (some centres undefined)
Potency [1]: inactive | Potency [2]: inactive | Potency [3]: inactive | Potency [4]: inactive | Potency [5]: inactive | Potency [6]: inactive

C[C@@H]1O[C@@H](O[C@H]2[C@H](O[C@H]3[C@H](O[C@H]4CC[C@@]5(C)C(CC[C@]6(C)C5CC=C5[C@@H]7CC(C)(C)CC[C@]7(C(=O)O[C@@H]7O[C@H](CO)[C@@H](O[C@@H]8O[C@@H](C)[C@H](O)[C@@H](O)[C@H]8O)[C@H](O)[C@H]7O)CC[C@]56C)C4(C)C)OC[C@H](O)[C@@H]3O)O[C@H](CO)[C@@H](O)[C@@H]2O)[C@H](O)[C@H](O)[C@H]1O (some centres undefined)
outcome [1]: inactive [at 9.52 µM] | activity change, negative = inhibition [2]: 0.115% [at 9.73 µM] | outcome [3]: inactive [at 11.6 µM] | activity change, negative = thiol reactive [4]: 125% [at 11.5 µM] | activity, negative = inhibition [5]: 4.91% [at 11.6 µM] | redox activity (% of DA3003) [6]: 19.8% [at 11.5 µM]

CC1OC2OC(=O)C3(C)CC4=C(CO)C5=C(CC(=O)C4(C)C(C1=O)C23)C(C)(C)OC(=O)C5 (centres undefined)
Potency [1]: inactive | Potency [2]: inactive | Potency [3]: inactive | Potency [4]: inactive | Potency [5]: inactive | Potency [6]: inactive

Cc1cc(C)c(Nc2ccnc(Nc3ccc(C#N)cc3)n2)c(C)c1
Potency [1]: inactive | Potency [2]: inactive | Potency [3]: inactive | Potency [4]: inactive | Potency [5]: inactive | Potency [6]: inactive

C=C1C(=O)O[C@@H]2C[C@H](C)[C@@]3(O)C=C(C(C)=O)[C@]4(CC3C[C@H]12)C(=O)O[C@H]1C[C@@H](C)C(CCC(C)=O)=CC[C@H]14 (some centres undefined)
Potency [1]: inactive | Potency [2]: inactive | Potency [3]: inactive | Potency [4]: inactive | Potency [5]: inactive | Potency [6]: inactive

C=C1CCC[C@]2(C)CC[C@@H](C(=C)C(=O)O)[C@H](O)[C@@H]12
Potency [1]: inactive | Potency [2]: inactive | Potency [3]: inactive | Potency [4]: inactive | Potency [5]: inactive | Potency [6]: inactive

COc1ccc(-c2nc(-c3ccc(-c4cccc(Cl)c4)o3)[nH]c2-c2ccc(OC)cc2)cc1
Potency [1]: inactive | Potency [2]: inactive | Potency [3]: inactive | Potency [4]: 4.23 µM (active) | Potency [5]: inactive | Potency [6]: inactive

COc1ccc([C@H]2CNC(=O)C2)cc1OC1CCCC1
Potency [1]: inactive | Potency [2]: inactive | Potency [3]: inactive | Potency [4]: inactive | Potency [5]: inactive | Potency [6]: inactive

CC1(C)CCCC2(C)C1CC(=O)C13CC(CCC12)C(O)(CO)C3 (centres undefined)
Potency [1]: inactive | Potency [2]: inactive | Potency [3]: inactive | Potency [4]: inactive | Potency [5]: inactive | Potency [6]: inactive
